Source: PubChem BioAssay (National Center for Advancing Translational Sciences (NCATS))
The list is not random: actives were taken first. Their share in the collection is about 2%.
ClpP mod: qHTS Assay for Activators of ClpP. purified B. subtilis ClpP, FRET peptide cleavage, 20 min. Potency, µM (titrated, usually from 57.5 µM). 340,000 compounds, 1.9% hits. AID 651965, 2013; active means well fitted falling curve with a large enough effect; inconclusive means small, poorly fitted or top-dose-only effect; inactive means no such curve, though single readings can be large or run the other way; further: the source files actives as falling curves though it sought activators and does not explain the sign; nearly all actives have a fitted effect of over 65% in size
Target sequence (P80244 whole entry, looked up): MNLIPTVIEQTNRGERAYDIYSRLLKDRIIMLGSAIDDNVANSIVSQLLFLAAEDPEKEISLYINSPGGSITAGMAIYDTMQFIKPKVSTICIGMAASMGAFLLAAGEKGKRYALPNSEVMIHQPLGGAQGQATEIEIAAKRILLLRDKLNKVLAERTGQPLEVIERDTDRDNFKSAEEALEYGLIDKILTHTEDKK
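Buffer: 100 mM Tris/HCl pH8, 100 mM KCl, 0.05% low protease BSA, 2.5% glycerol, 0.01% Tween-20. ClpP 10 microg/mL final; 20 min RT; delta FRET normalized to ADEP and DMSO controls.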
NPSR antag: blocks cAMP signaling of the human neuropeptide S receptor | Q6W5P4 | CHO-NPSR cells, cAMP TR-FRET, antagonist mode | Potency, µM (top dose mostly 38.3 µM), most hits filed as inhibitors | 220,000 compounds, 1% hits; further: nearly all actives have a fitted effect of over 50% in size
Target sequence (Q6W5P4 whole entry, looked up): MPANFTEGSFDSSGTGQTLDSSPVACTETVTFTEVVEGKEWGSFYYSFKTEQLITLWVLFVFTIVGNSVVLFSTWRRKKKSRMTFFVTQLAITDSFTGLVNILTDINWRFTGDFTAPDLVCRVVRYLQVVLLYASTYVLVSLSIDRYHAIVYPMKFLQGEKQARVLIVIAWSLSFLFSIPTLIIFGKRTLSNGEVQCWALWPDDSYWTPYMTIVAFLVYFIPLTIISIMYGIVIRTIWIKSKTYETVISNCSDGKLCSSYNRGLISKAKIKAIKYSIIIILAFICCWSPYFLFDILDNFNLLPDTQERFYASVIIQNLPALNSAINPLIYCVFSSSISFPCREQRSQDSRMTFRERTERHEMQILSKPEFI
IL2 activator: activators of IL-2 | AID 652025 | 360,000 compounds, 0.065% hits | activation, % (series mostly up to about 46 µM) | IL-2 activation reporter assay, cell-based qHTS; stimulated with anti-CD3/CD4/CD28 beads; in transgenic mouse T cells; in the data active means activation above about 50%; inconclusive means mostly about 30% to 49%
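Unstimulated transgenic mouse T cells; 60-min compound exposure; bead-based TCR/CD4/CD28 stimulation; 18 h culture, 37 degrees C; dual fluorescence (EGFP, DsRed) plate cytometry.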
PKM2 activator: increases activity of human pyruvate kinase M2; P14618; purified PKM2, Kinase-Glo ATP luminescence, activation; response scale: 0% is enzyme alone, no compound; Potency, µM (titrated, usually from 57.5 µM), usual class: activators; 260,000 compounds, 0.34% hits; further: nearly all actives have a fitted effect of over 55% in size
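Kinase-Glo luminescence reports ATP generated from ADP (0.1 mM) and PEP (0.5 mM) by purified hPK-M2 after 1 h at room temperature, pH 7.2 imidazole buffer; intermediate enzyme activity allows detecting inhibitors and activators.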
Large screens that a line does not name were inactive; ! = not active in a repeat. Unless noted, the call rests on the fitted dose curve; in most records, active means well fitted curve in the direction sought with a large enough effect; inconclusive means small, poorly fitted or top-dose-only effect, or another doubt; inactive means no such curve, though single readings can be large; an effect the other way counts as inactive or inconclusive.

CCOC(=O)C1CCN(Cc2ccc(O)c3ncccc23)CC1	NPSR antag 2.51µM
Cc1cc(Br)cc2cn[nH]c12	none (no result: ClpP mod, PKM2 activator)
COc1ccc2c(c1)c(/C=C/c1cc[n+](C)cc1)cn2C	IL2 activator 238 (no result: NPSR antag, PKM2 activator)
CCOc1ccc(S(=O)(=O)Nc2ccccc2C(=O)NCC2CCCO2)cc1 (stereo unspecified)	ClpP mod 28µM
CCOC(=O)c1[nH]c2ccc(F)cc2c1NC(=O)CN1CCc2cc(OC)c(OC)cc2C1	none (no result: ClpP mod, IL2 activator)
FC(F)(F)COc1ccc(-c2nnc(SCc3ccccc3)o2)cn1	ClpP mod 17.8µM, NPSR antag inconclusive
CCOC(=O)C1CCCN(c2ccc(NC(=O)c3snc4c(=O)[nH]cnc34)cc2)C1 (stereo unspecified)	NPSR antag 15.8µM
O=[N+]([O-])c1ccc2c(c1)-c1ccccc1C2O (stereo unspecified)	none (no result: NPSR antag, PKM2 activator)
c1ccc(-c2ccc(-c3nc(-c4ccccn4)no3)cc2)cc1	ClpP mod 25µM
Cc1ccc(-n2c(C)cc(C3N=C(N)Nc4nc5ccccc5n43)c2C)c(C)c1 (stereo unspecified)	NPSR antag 10µM
COc1ccc(C2C(C(=O)N3CCOCC3)=C(C)NC3=C2C(=O)CC(C)(C)C3)c(OC)c1 (stereo unspecified)	ClpP mod 16µM
CC(C)n1c(SCC(=O)Nc2ccccc2)nc2c1c(=O)n(C)c(=O)n2C	PKM2 activator 14µM
CC(=O)Nc1ccc(Nc2cc(C)nc3c(-c4ccc(Cl)cc4)c(C)nn23)cc1	ClpP mod 28.2µM
C=CCN(CC(=O)NCc1ccccc1)C(=O)c1csnn1	none
CCCCn1c(NC(=O)CC)c(C#N)c2nc3ccccc3nc21	ClpP mod 15.8µM
Cc1cnc(-c2nc3ccccc3n2C(C(=O)NC(C)(C)C)c2cc3ccccc3o2)cn1 (stereo unspecified)	ClpP mod inconclusive (no result: NPSR antag, PKM2 activator)
CC(=O)N1CCc2cc(S(=O)(=O)N3CCc4ccccc43)ccc21	ClpP mod inconclusive (no result: NPSR antag)
Cc1cc(NC(=O)CSc2nnc(-c3ccoc3C)o2)no1	PKM2 activator 15.8µM
C[n+]1ccc(C(c2c[nH]c3ccccc23)c2cc[n+](C)c3ccccc23)c2ccccc21	none (no result: NPSR antag, IL2 activator, PKM2 activator)
Cn1c(CCNC(=O)c2ccco2)nc2cc(NS(=O)(=O)c3ccc(Cl)cc3)ccc21	PKM2 activator 15.8µM
CCCCn1c(=O)c(Cc2ccccc2)c(O)c2ccccc21	ClpP mod 14µM
CCC(=O)NNc1cccc(Cl)n1	none
O=C(Cn1nnc(-c2cc(C(F)(F)F)cc(C(F)(F)F)c2)n1)NNC(=S)Nc1ccc(Cl)cc1	none
CCn1nnc(NC(=O)c2cccc(-c3cc4ccccc4oc3=O)c2)n1	ClpP mod 14µM
CCOc1cccc2sc(N3CCN(C(=O)c4ccc5ncsc5c4)CC3)nc12	ClpP mod 22µM (no result: NPSR antag, PKM2 activator)
Cc1nn(-c2cccc(C(=O)O)c2)c(C)c1Oc1ccccc1O	none
Cc1ccc(NS(=O)(=O)c2cc(-c3cc(C)no3)ccc2C(C)C)nc1	none (no result: NPSR antag)
O=C(c1cccc(Cl)c1)N1CCC(N2CCC(C(=O)N3CCOCC3)CC2)CC1	none (no result: ClpP mod)
O=C(O)c1ccc(NC(=O)c2ccc3c(c2)C(=O)N(CC2CCCO2)C3=O)cc1 (stereo unspecified)	none (no result: ClpP mod, NPSR antag)
CCCCCc1ccc(-c2nnc(N)s2)cc1	none (no result: ClpP mod)
CCOC(=O)C(C)n1cnc2c(nnn2-c2cccc(Cl)c2)c1=O (stereo unspecified)	none
O=C1C=C(Nc2ccccc2)C(=O)c2ccccc21	none
CCOc1ccccc1-c1nc(-c2ccc(-c3ccccc3)nc2OCC)no1	ClpP mod 13µM (no result: NPSR antag, IL2 activator, PKM2 activator)
C[C@@H]1CN([C@@H](C)CO)C(=O)c2cccc(NC(=O)C3CCCCC3)c2O[C@@H]1CN(C)Cc1ccc(Cl)c(Cl)c1	none (no result: NPSR antag, PKM2 activator)
CCOC(=O)/C(C)=N/NC(=O)c1cccc([N+](=O)[O-])c1	none (no result: ClpP mod)
O=C(O)c1ccc(Cn2c(SCc3cc(=O)n4cc(Br)ccc4n3)nc3ccsc3c2=O)cc1	NPSR antag 10µM (no result: ClpP mod, IL2 activator)
Cc1cccc(CSCCNC(=S)Nc2ccccc2)c1	ClpP mod 25.1µM
COC(=O)c1c(NC(=O)/C=C/C(=O)O)sc(C)c1-c1ccc(C)cc1	none (no result: ClpP mod)
O=C(NCCCN1CCOCC1)c1cc(-c2ccc(F)cc2)no1	none (no result: NPSR antag, PKM2 activator)
CN(CC(=O)Nc1ccccc1Cl)C(=O)CCNC(=O)Nc1ccccc1	none (no result: NPSR antag, PKM2 activator)
N#Cc1nc(-c2ccco2)oc1N1CCN(c2ccccc2)CC1	none
Cc1ccc(C)c(N2CCN(S(=O)(=O)c3cn(C)cn3)CC2)c1	none (no result: ClpP mod, NPSR antag, PKM2 activator)
CCOc1ccc(-c2cc(C(=O)NC(C)c3ccccc3)c3ccccc3n2)cc1 (stereo unspecified)	none (no result: NPSR antag, IL2 activator, PKM2 activator)
Cc1c2c(cc3c1[nH]c1ccccc13)C=NCC2	none (no result: ClpP mod, NPSR antag, PKM2 activator)
CCNC(=S)N(CCc1cccc(C)c1)Cc1cc2cc(OC)c(OC)cc2[nH]c1=O	ClpP mod 17.8µM
COC(=O)[C@@]1(Cc2ccc(OC)cc2)[C@H]2c3cc(C(=O)N(C)C)n(Cc4ccc(C)o4)c3C[C@H]2CN1C(=O)c1ccccc1	PKM2 activator 8.91µM (no result: ClpP mod, NPSR antag, IL2 activator)
CCC(=O)Oc1ccc2c(C)cc(=O)oc2c1C(=O)CC	none (no result: ClpP mod)
Cc1nc2c(C(=O)NC(C)c3ccccc3)cnn2c(C)c1Cc1ccccc1 (stereo unspecified)	ClpP mod 32µM (no result: NPSR antag, IL2 activator, PKM2 activator)
CCN(CC(=O)Nc1ccccc1C(F)(F)F)C(=O)Cc1ccc2c(c1)CCC2	none (no result: NPSR antag, PKM2 activator)
Cc1cc(NCCN(C)C)n2nc(-c3cccs3)cc2n1	ClpP mod 28µM
CNS(=O)(=O)c1cccc(C(=O)OCC(=O)Nc2ccccc2F)c1	none (no result: ClpP mod)
CCOC(=O)c1ccccc1NC(=O)N(C(C)C)C1CCN(C(C)=O)CC1	ClpP mod 28µM (no result: NPSR antag, IL2 activator, PKM2 activator)
O=C(NCC1COc2ccccc2O1)C1CCCN(S(=O)(=O)c2cccc3cccnc23)C1 (stereo unspecified)	none
COC(=O)c1[nH]c2ccc(C)cc2c1NC(=O)CN1CCC(C)CC1	ClpP mod 28.2µM
Cc1ccc(C2C3=C(CCCC3=O)Nc3nc(SCC(=O)NCc4ccco4)[nH]c(=O)c32)cc1 (stereo unspecified)	ClpP mod 20µM
O=C(Nc1ccc(-c2csc(Nc3cccc(C(F)(F)F)c3)n2)cc1)c1cc([N+](=O)[O-])cc(C(F)(F)F)c1	NPSR antag 10µM
CC(C)n1c(SCC(=O)Nc2ccccc2)nc2c1c(=O)[nH]c(=O)n2C	PKM2 activator 8.9µM
COc1nc(C)ccc1-c1noc(-c2ccco2)n1	none
Cc1sc2ncnc(N3CCC(C(=O)Nc4cc(Cl)ccc4Cl)CC3)c2c1C	none (no result: NPSR antag, PKM2 activator)
CCn1cc(NC(=O)CCl)c(C)n1	none (no result: ClpP mod, IL2 activator)
COC(=O)c1[nH]c2ccc(C)cc2c1NC(=O)CN1CCN(c2ccc(F)cc2)CC1	NPSR antag inconclusive
Cc1nn2c(nc(N3CCCCC3)c3ccccc32)c1C=O	ClpP mod 12.6µM
C=CCNC(=O)COC(=O)C1CCN(S(=O)(=O)c2ccc3c(c2)OCCO3)CC1	none (no result: NPSR antag)
CCOC(=O)N1CCN(C(=O)CNC(=O)c2ccc(Cl)cc2)CC1	none (no result: NPSR antag)
Cc1cccc(NS(=O)(=O)c2ccccc2)n1	ClpP mod 20µM
O=c1cnn(Cc2c(Cl)cccc2Cl)c2ccccc12	none (no result: ClpP mod, NPSR antag)
Cc1ccccc1-n1c(SC(C)C(=O)N2CCN(C)CC2)nc2ccccc2c1=O (stereo unspecified)	none
